Results filed as inconclusive are left out. Entries that show only a call come without a potency. Calls of active or inactive are those of the source. Calls come from the whole dose curve; as a rule, active = well fitted cell-killing curve with a large enough effect; inconclusive = small, poorly fitted or top-dose-only effect, or effect the other way; inactive = no such curve, though single readings can be large or run the other way.
Potency is the fitted concentration of half-maximal effect.

The assay in a line: Quantitative highthroughput screen to assess conditional lethalithy of SEM cells grown in Human Plasma-Like Medium with dialyzed fetal bovine serum (HPLM+ds) (AID 1963882). Note: nearly all actives have a fitted effect of over 35% in size. To be noted: SEM B-ALL cells in HPLM+ds, CellTiter-Glo viability, 48 h; series mostly up to 45.8 µM. An excerpt:
Assay Provider: Jason Cantor Ph.D.
Department of Biochemistry
University of Wisconsin-Madison, Madison, WI, USA
Chemical screening studies have identified drug sensitivities across hundreds of cancer cell lines but most putative therapeutics fail to translate. Discovery and development of drug candidates in models that more accurately reflect nutrient levels in human blood is a major challenge. Here we performed high-throughput screens in conventional versus Human Plasma-Like Medium (HPLM) to identify compounds that were "missed" when screening using the artificial culture condition. Sets of conditional anticancer compounds spanned phases of clinical development and included non-oncology drugs were assessed. […] We also traced conditional phenotypes for several chemotherapeutics to availability of HPLM-specific metabolites and confirmed others for compounds whose reported targets are encoded by nonessential genes. Our findings establish generalizable strategies for exploiting conditional lethality in HPLM to reveal therapeutic candidates and mechanisms of action in cancer cells.
Described herein are the results of each viability screens against three cell lines: NOMO1 (an acute myeloid leukemia cell line); P12-Ichikawa (a T-cell acute lymphoblastic leukemia); and SEM (a B-cell ALL). Each assay was screened using 3 different cell culture media: homemade human plasma-Like medium with 10% dialyzed fetal bovine serum (HPLM+ds); RPMI1640 with 10% untreated FBS and 5mM glucose (RPMI+s); and RPMI1640 with 10% dialyzed fetal bovine serum and 5 mM glucose (RPMI+ds).
PROTOCOL TABLE (as described by Inglese J, Shamu CE and Guy RK. 2007)
SEQUENCE No. (e.g., 1, 2, 3, etc.); […] (e.g., Cells, Incubation, Reagent, etc.); VALUE and DESCRIPTION.
1; Cells; 5 uL; white, solid bottom 1536-well Greiner assay plate.
2; Compounds; 23 nL; Kalypsis pin tool (Wako USA) equipped with a 1536-well pin head to transfer to the assay plates.
3; Incubation; 48 hours; 37C incubation.
4; Reagent; 3 uL; CellTiter Glo (Promega).
5; Incubation; 5 min, room temperature
6; Detection; Luminescence, Viewlux PerkinElmer.
NOTES (numbers refer to Sequence numbers above)
1. Briefly, 5 ul of cell reagent was dispensed using a Multidrop Combi Dispenser. The NOMO1 and SEM cells were plated at 500 cells/well and the P12-Ichikawa line at 1000 cells/well.
2. After seeding the cells, 23 nL of MIPE 4.1 library compounds (in DMSO) were added to each plate using a Kalypsys 1536 Pintool dispenser. Bortezomib at final concentration of […] and DMSO were added to each plate as positive and negative controls respectively. For each screen, MIPE 4.1 compounds were added over an eleven-point concentration range […] in 3-fold dilutions.
3. Each plate was covered with a stainless steel gasketed lid to prevent evaporation and incubated for 48 hour at 37C, 95% relative humidity, and 5% CO2.
4-5. Three microliter CellTilter-GloTM luminescent substrate mix (Promega) reagent was added to the assay plate and incubated at room temperature for 5 min.
6. The luminescence signal was measured using a ViewLux (PerkinElmer) multiplate reader with a 2 second exposure time per plate. Data for each compound were normalized as percent viability such that measurements for DMSO and the empty well controls in each plate were defined as 100% and 0%, respectively.
Background: ATP-based viability assays read luminescence as a measure of living cells.
For `COc1ccc(CCC(=O)Nc2nc3ccc(Cl)cc3s2)cc1OC`, the Potency entry is “inactive”.

Turning to `O=P(O)(O)C(O)(Cc1cccnc1)P(=O)(O)O`, the Potency entry is “inactive”.

For `CCc1cnn2c(NCc3ccc[n+]([O-])c3)cc(N3CCCC[C@@H]3CCO)nc12`, the Potency was 74.3 nM (active).

On to `O=C(O)Cc1cccc(OCCCN(Cc2cccc(C(F)(F)F)c2Cl)CC(c2ccccc2)c2ccccc2)c1`, for which the Potency entry is “inactive”.

As to `Fc1ccc(CNc2ncnc3ccc(F)cc23)cc1`, the Potency entry is “inactive”.

For `COc1cc2nc(N3CCCN(C)CC3)nc(NC3CCN(Cc4ccccc4)CC3)c2cc1OC`, the Potency is 5260 nM (active).

For the compound `O=C(C=Cc1cccc(S(=O)(=O)Nc2ccccc2)c1)NO`, the Potency is 679 nM (active).

With `CCC[C@H](N[C@@H](C)C(=O)N1[C@@H]2CCCC[C@H]2C[C@H]1C(=O)O)C(=O)OCC`, the Potency entry was “inactive”.

Regarding `CC1(C)CCC2=C(O1)c1ccccc1C(=O)C2=O`, the Potency was 26400 nM (active).

With `CC1COc2c(N3CCN(C)CC3)c(F)cc3c(=O)c(C(=O)O)cn1c23` (stereo not given), the Potency entry was “inactive”.

Consider `CC(O)C1C(=O)N2C(C(=O)O)=C(SC3CNC(C(=O)N(C)C)C3)C(C)C12` (stereo not given), for which the Potency result is “inactive”.

As to `O=C(c1ccc(F)cc1)C1CCN(CCn2c(=O)[nH]c3ccccc3c2=O)CC1`, the Potency result is “inactive”.

On to `O=C(Nc1c(Cl)cncc1Cl)c1ccc(OC(F)F)c(OCC2CC2)c1`, for which the Potency result was “inactive”.

`O=[N+]([O-])c1cn2c(n1)OC[C@@H](OCc1ccc(OC(F)(F)F)cc1)C2`: the Potency entry is “inactive”.

As for `CCCCCCOC(=O)N=C(N)c1ccc(NCc2nc3cc(C(=O)N(CCC(=O)OCC)c4ccccn4)ccc3n2C)cc1`, the Potency result was “inactive”.

For `CN(C)c1ccc(C(=C2C=CC(=[N+](C)C)C=C2)c2ccc(N(C)C)cc2)cc1`, the Potency is 118 nM (active).

As for `O=C1c2cccc(O)c2C(=O)c2c(O)cc(CO)cc21`, the Potency entry is “inactive”.

For `CC1(C)Cc2c(sc(NC(=S)NC(=O)c3ccccc3)c2C(=O)O)CO1`, the Potency entry is “inactive”.

Turning to `CCCCOc1ccc(C(=O)Nc2ccc(F)cc2F)cc1`, the Potency entry is “inactive”.

For `O=c1[nH]c(=O)n(C2CCCO2)cc1F` (stereo not given), the Potency result is “inactive”.

Turning to `CNC1CCCN(c2c(F)cc3c(=O)c(C(=O)O)cn(C4CC4)c3c2OC)C1` (stereo not given), the Potency result is “inactive”.

For the compound `CN(C)S(=O)(=O)c1ccc2c(c1)C(=Cc1cc3c([nH]1)CCCC3)C(=O)N2`, the Potency entry is “inactive”.

Regarding `O=S(=O)(O)CCSSCCS(=O)(=O)O`, the Potency entry was “inactive”.

For `CN(C)Cc1cccc(N=C(c2ccccc2)c2c(O)[nH]c3cc(C(=O)N(C)C)ccc23)c1`, the Potency is 16600 nM (active).

With `O=C(C1CC1)N1CC[C@@H](Cn2c(-c3ccc(-c4ccc5occc5c4)cc3)nc3cnccc32)C1`, the Potency entry was “inactive”.

Regarding `C[C@]12CCC(=O)C=C1[C@@H]1CC1[C@H]1[C@H]3[C@@H]4C[C@H]4[C@@]4(CCC(=O)O4)[C@@]3(C)CC[C@H]12` (stereo not given in full), the Potency result is “inactive”.

With `Nc1nc2c(ncn2COC(CO)CO)c(=O)[nH]1`, the Potency is 23500 nM (active).

Consider `NC(=O)c1ccc(-c2nc(-c3ccc4c(c3)OCO4)c(-c3ccccn3)[nH]2)cc1`, for which the Potency entry is “inactive”.

As for `O=C1c2c(O)cc(O)cc2OC(c2ccc(O)c(O)c2)C1O` (stereo not given), the Potency entry was “inactive”.

With `COc1ccc2c(c1)c(CC(=O)O)c(C)n2C(=O)c1ccc(Cl)cc1`, the Potency entry is “inactive”.

In the case of `O=NN(CCCl)C(=O)NCCCl`, the Potency result is “inactive”.

As to `O=c1ccn([C@@H]2O[C@H](CO)[C@H](O)[C@H]2O)c(=O)[nH]1`, the Potency result was “inactive”.

Consider `CCC[C@H](Nc1nc(-c2ccc(NC(=O)NCC)c(OC)c2)ncc1C)c1cccnc1`, for which the Potency was 41.8 nM (active).

With `CCNC(=O)Nc1ccc(Oc2ncnc(N)c2C=NOC)cc1Cl`, the Potency was 1050 nM (active).

On to `CCCCCCCCCCCCCCCCCCCCCCO`, for which the Potency result is “inactive”.

`CO[C@@H]1C(N(C)C(=O)c2ccccc2)C[C@H]2O[C@]1(C)n1c3ccccc3c3c4c(c5c6ccccc6n2c5c31)C(=O)NC4=O` (stereo not given in full): the Potency was 4690 nM (active).

Turning to `COc1ccc(C(C)=O)c(O)c1`, the Potency entry was “inactive”.

For the compound `NC(=O)c1cnc(N[C@@H]2CCCC[C@@H]2N)nc1Nc1cccc(-n2nccn2)c1`, the Potency was 11700 nM (active).

On to `CS(=O)(=O)Oc1ccc2c(NC(N)=O)c(C(=O)c3ccc(Cl)cc3Cl)oc2c1`, for which the Potency result was “inactive”.

Consider `COc1ccc(-c2cc3c(C)nc(N)nc3n(C3CCC(OCCO)CC3)c2=O)cn1` (stereo not given), for which the Potency is 833 nM (active).

The values above are taken from PubChem BioAssay (NCATS).
